Reference: ChEMBL document CHEMBL3988442, “University of Dundee, Small-Polar-MMV Screening Library” (2021)
The campaign covered roughly 48,000 compounds. About 13,000 (27%) showed an effect of 50% or more. The list shows a part of the results.

These molecules were tested on Wolbachia pipientis (assay: Anti-Wolbachia Cell-Based Screen). Conditions: 5 µM.
Format: functional
Parameters: scale not given: in the data most compounds retested in dose-response had high values

SMILES | Percent Effect
Cc1cnn(CCCNC(=O)N2CCCCC(N3CCCC3)C2)c1 (configuration not stated) | -6.749%
O=C(CCn1cccn1)N1CCC(C2CCN(c3ncccn3)CC2)C1 (configuration not stated) | 0.2616%
Cn1ccnc1CN1CCC2(CC1)CN(c1cncnc1)C(=O)CO2.O=C(O)C(F)(F)F | -21.12%
CCOC(=O)N1CCN(C(=O)C2Cc3ccccc3CN2C)CC1 (configuration not stated) | 6.849%
Cc1cnccc1-n1nc(C(C)C)nc1CCN(C)S(C)(=O)=O | -12.77%
COCC(=O)NC[C@@]1(COc2cnccn2)C[C@@H](O)[C@@H](O)C1.Cl | -5.232%
CCC(Nc1ccc(CCN2CCCCC2)cc1)C(N)=O (configuration not stated) | 104.3%
O=C(Nc1ccc(CCN2CCC(O)CC2)cc1)Nc1cccnc1 | -10.88%
c1coc(CN2CCc3ncnc(C4CCOC4)c3CC2)c1 (configuration not stated) | -7.93%
O=C(NCCN1CCCC1)c1nc2c(o1)CN(C(=O)c1cccnc1)C2.O=C(O)C(F)(F)F.O=C(O)C(F)(F)F | -5.766%
Cc1oncc1C(=O)N[C@@H]1CN(Cc2ccco2)C[C@@H]2CCCO[C@@H]21.O=C(O)C(F)(F)F | 107.8%
CC(Cn1cncn1)NCCN1CCc2ccccc2C1 (configuration not stated) | 12.32%
CCC(=O)N1CCC(c2nc(N3CCOCC3)ncc2S(C)(=O)=O)CC1 | 98.3%
CC(NC(=O)NCCCO)c1ccc(-c2ccncc2)cc1 (configuration not stated) | 6.546%
Cc1cnn(CC2CCCN2Cc2coc(-c3ccccc3)n2)c1 (configuration not stated) | 17.84%
c1cc2c(cc1-c1noc3c1CN(C1CCC1)CC3)OCO2 | -7.391%
O=c1cc(Cn2ccnc2)nc2n1CCCN(S(=O)(=O)C1CC1)C2 | 102.1%
CC(C)N1CCOCC2(CN(Cc3nccs3)CCO2)C1.O=C(O)C(F)(F)F.O=C(O)C(F)(F)F (configuration not stated) | 13.74%
Fc1cccc(Nc2nc(N3CCCC3)nc3c2CNCC3)c1 | 142.6%
Cc1ccoc1C(=O)N1Cc2c(Cn3ccnc3)nn(C)c2C1.O=C(O)C(F)(F)F | 12.61%
CN1CCC(Cc2nc(-c3cnccn3)n(Cc3ccccc3)n2)CC1 | 21.66%
CS(=O)(=O)N1Cc2cnn(CC3CC3)c2C(COCC2CC2)C1.O=C(O)C(F)(F)F (configuration not stated) | -10.17%
CCc1nccn1C1CCCN(C(=O)c2cnc3onc(C)c3c2)C1 (configuration not stated) | -19.2%
Cn1cnc2c1C(COCc1cccnc1)N(Cc1nccs1)CC2.O=C(O)C(F)(F)F.O=C(O)C(F)(F)F.O=C(O)C(F)(F)F (configuration not stated) | 0.7375%
CCCOCCN1CCC2(CC1)CC(=O)N(Cc1cc(F)cc(F)c1)C2 | 102.6%

SMILES | Percent Effect
Cc1ccc(C(F)(F)F)cc1NC(=O)C1CCCN1 (configuration not stated) | 84.86%
CO[C@H]1CCN(c2nnc(C)s2)C[C@@H]1Cc1cccc(C)c1.O=C(O)C(F)(F)F | 71.03%
Cc1nc(CN(C)C2CCN(Cc3ccc(C(N)=O)cc3)C2)no1 (configuration not stated) | 137.1%
Cn1cc(C[C@H]2[C@H](N3CCOCC3)CCN2C(=O)c2ccc[nH]2)cn1 | -3.493%
COCCOc1ccccc1C(=O)N(C)Cc1ncc(C)c(OC)c1C | -3.129%
CC(NC(=O)CSCC#N)c1ccccc1 (configuration not stated) | 5.295%
CN(C)C(=O)CN1CCCN(CC2CCOc3ccccc3C2)CC1 (configuration not stated) | -6.111%
CCC(C)(C)n1nnnc1C(c1cccs1)N1CCc2ccccc2C1 (configuration not stated) | 110.2%
COc1c(F)cccc1C(=O)N(C)Cc1nc(-c2ccccn2)no1 | -5.196%
Cc1nc(C(=O)N2CCOC(Cc3ccc(F)cc3)C2)co1 (configuration not stated) | 139%
CC(C#N)NS(=O)(=O)c1cccc(C(C)C)c1 (configuration not stated) | 0.8918%
CC(C)c1nnc2n1CCN(C(=O)c1ccc(OCC3CC3)nc1)C2 | -21%
COc1ccnc(N2Cc3cnc(C(C)(C)C)nc3C2)n1 | -13.37%
CN(Cc1n[nH]c(=O)n1Cc1ccco1)S(C)(=O)=O | 13.53%
O=C(c1cccc(=O)[nH]1)N(Cc1ccsc1)CC1CCCO1 (configuration not stated) | -26.62%
CCn1ncc2c1C(COCC1CC1)N(Cc1ccccn1)CC2.O=C(O)C(F)(F)F.O=C(O)C(F)(F)F (configuration not stated) | 3.009%
Cc1nc(NC2CCN(C(=O)C3CC3)CC2)c2cnn(C)c2n1 | 200.9%
O=C(NCCNc1ccccn1)NC1CCCC1 | 1.673%
COc1cc2c(cc1CNC(=O)C(C)n1ccnc1C(C)C)OCCO2 (configuration not stated) | -1.746%
CCc1nc(C2CCCN2C(=O)c2ccc3c(c2)nc(C)n3C)no1 (configuration not stated) | 0.7608%
Cc1nnc([C@]23COC[C@H]2CN(S(=O)(=O)c2cccnc2)C3)o1.O=C(O)C(F)(F)F | 103.4%
COc1cccc(-c2noc(C3CCN(Cc4cccs4)C3)n2)c1.Cl (configuration not stated) | 4.787%
CCCc1nc(N(C)CCN2CCCCCC2)c2cnn(C)c2n1 | 11.67%
OC[C@H]1CCN(Cc2ccc3ccccc3n2)C[C@@H]1O | -11.71%
Cn1ncc2c(N[C@@H]3CS(=O)(=O)C[C@H]3O)nc(C(C)(C)C)nc21 | -3.65%

SMILES | Percent Effect
CCN(CC)Cc1ccc(C(=O)N2CCCC2c2cnn(C)c2)o1 (configuration not stated) | 101.4%
COCCCNC(=O)CN(C)C(C)c1nc(C(C)C)no1 (configuration not stated) | 126.4%
Cc1cc(C(=O)N2CCc3c(CN(C)C)nn(C)c3C2)[nH]n1 | 109.1%
Cc1cccc(OC2CCN(c3nccnc3C#N)CC2)n1 | 4.563%
CCOc1ccc(CN(C)C(=O)NC(C)c2nncn2C)cc1 (configuration not stated) | -12.44%
COCC(=O)N1CCC2(CC1)COC(COCc1ccccn1)C2.O=C(O)C(F)(F)F (configuration not stated) | -3.538%
Cc1ncccc1NC(=O)[C@@H]1CC[C@@H]2[C@@H](CCN2Cc2cnn(C)c2)O1.O=C(O)C(F)(F)F.O=C(O)C(F)(F)F.O=C(O)C(F)(F)F | -6.669%
O=C(NC1CC1)N(CCc1ccccc1)C1CCOC1 (configuration not stated) | -8.792%
c1cc(CN2CCc3c(CN4CCCC4)n[nH]c3C2)ccn1 | -1.373%
CCN(CC)c1ncccc1CNC(=O)c1cc2nc(C)cc(C)n2n1 | -11.51%
Cn1cc(CN2CC[C@H]3C[C@@H](c4nc(C5CC5)cs4)O[C@@H]3C2)cn1 | -0.3412%
Cn1ccnc1C1CCCN(C(=O)c2ccc3nccnc3c2)C1 (configuration not stated) | 95.06%
COc1c(C2CCCN2C(=O)c2ccco2)c(C)nn1C (configuration not stated) | -0.9591%
O=C1NC(C(=O)NCc2cccnc2Oc2ccc(F)c(F)c2)CO1 (configuration not stated) | 103.5%
O=C(O)c1ccnc(-c2ccnc(N3CCC4(CCO4)CC3)n2)c1 | -4.14%
O=C(c1cnc(O)cc1O)N1CCCC(CCc2ccccc2F)C1 (configuration not stated) | 119.6%
CCc1nnc(CN(C)Cc2cccc(C(=O)Nc3ccnn3C)c2)o1 | -8.218%
O=C(NCC1(N2CCOCC2)CCSC1)Nc1ccc(F)cc1 (configuration not stated) | -9.419%
COc1ncccc1NC(=O)N(Cc1ccccn1)C1CC1 | 99.69%
CC(c1cccc(S(N)(=O)=O)c1)N(C)CCOC(C)(C)C (configuration not stated) | 105.4%
O=C(c1ccc(O)c(Cl)c1)N1C[C@@H](CN2CCCCCC2)[C@@H](CO)C1 | -0.5835%
Cc1cc(C)c(CNC(=O)NCCNc2cnccn2)c(=O)[nH]1 | 6.343%
CNc1nc(CNC(=O)Nc2ccccc2SC)cs1 | 0.4301%
CS(=O)(=O)CCC(=O)NC1(c2cccc(Br)c2)CC1 | -24.79%
CCNc1ncc(CN2C[C@H]3CC[C@@H]2CN(C(=O)C2CCC2)C3)cn1 | -9.372%

SMILES | Percent Effect
NCc1ccnc(Oc2ccccc2)c1 | 91.83%
Cc1ccc(CN2CCC(Cc3nnc(CO)n3C)CC2)cc1C | -13.27%
Cc1ccc(CN(C(=O)c2cccc(NC(N)=O)c2)C2CC2)o1 | -0.2723%
O=C(c1ccccn1)N1CC(S(=O)(=O)c2ccc(Cl)cc2)C1 | 113.3%
Cc1ccc(N2CC3(COCCN(Cc4ccncc4)C3)OCC2=O)s1.O=C(O)C(F)(F)F.O=C(O)C(F)(F)F (configuration not stated) | 7.716%
COCCC(=O)N1CC2(CCN(Cc3ccccc3Cl)CC2)C1.O=C(O)C(F)(F)F | 7.796%
COc1cc(F)ccc1N(C)Cc1ccccn1 | 9.437%
CN(C)CC1CSCCCN1C(=O)c1ccc(-c2ccccc2)cc1 (configuration not stated) | 105.9%
OCCN(Cc1ccccc1)Cc1nc(-c2ccc3c(c2)OCO3)no1 | 99.41%
Cc1cc2cc(CNC(=O)c3cnn4c3OCCC4)ccc2[nH]1 | 3.624%
CCOC(=O)N1CCN(c2nc(NCCO)c3ccccc3n2)CC1 | -13.13%
O=C1N(c2ccc(Br)cc2)Cc2n[nH]c(=O)n21 | -3.118%
CC(=O)N1CCC(N2CCOC[C@H]2c2nc(-c3ccccc3)c[nH]2)CC1 | -17.76%
CC(=O)c1cc(CN2C[C@@H](NS(=O)(=O)N(C)C)[C@H](C(C)C)C2)cs1 | -2.035%
O=C(Cn1cccnc1=O)NC(Cc1ccsc1)c1cccnc1 (configuration not stated) | 105%
O=C1CC(c2ccc(C(=O)O)cc2)c2ncn(-c3ccccc3)c2N1 (configuration not stated) | 13.74%
Cc1nc(CN2CCCC2c2c(C)nn(C)c2Cl)no1 (configuration not stated) | -6.071%
COc1cc(C(=O)N2CCC(c3n[nH]c(C4CC4)n3)CC2)ccc1C | 15.65%
CN(CC(=O)NC(C)(C#N)C1CC1)Cc1nnc(C2CC2)n1C (configuration not stated) | -18.04%
O=S(=O)(N1CCC(n2cccc2)CC1)N1CCCC1c1ccco1 (configuration not stated) | -32.64%
CCOC(=O)c1nc(CN2CCN(C(C)C(=O)NC3CC3)CC2)cs1 (configuration not stated) | -13.36%
COCCN1Cc2ccccc2C2(CCN(C(=O)c3ccno3)CC2)C1 | 106.5%
